Results on nine molecules are retold here after PubChem BioAssay (NCI).

Holding throughout (assay): NCI-60 one-dose screen, 48 h (100 = growth as untreated, 0 = no growth, -100 = all killed)
For one test, the system named is EKVX NSCLC. The settings on record: 10 µM unless noted.
For the next test, the system named is SN12C renal. Particulars: 10 µM unless noted.
A further test deals with UO-31 renal. The settings on record: 10 µM unless noted.
In the next test the test system is TK-10 renal. Particulars: 10 µM unless noted.
For the next test, the system named is ACHN renal. Particulars: 10 µM unless noted.
For the next test, the system named is CAKI-1 renal. Particulars: 10 µM.
The next test deals with CCRF-CEM leukemia. The settings on record: 10 µM unless noted.
In the next test the test system is MOLT-4 leukemia. The settings on record: 10 µM unless noted.
Another test concerns SR leukemia. Particulars: 10 µM unless noted.
Another test deals with RPMI-8226 leukemia. The settings on record: 10 µM unless noted.
A further test deals with OVCAR-8 ovarian. Particulars: 10 µM unless noted.
A further test deals with OVCAR-5 ovarian. The settings on record: 10 µM unless noted.
For a further test, the system named is OVCAR-4 ovarian. The settings on record: 10 µM unless noted.
In another test the test system is SK-OV-3 ovarian. Particulars: 10 µM unless noted.
The next test has as its system IGROV1 ovarian. Particulars: 10 µM unless noted.
The subject of another test is HS 578T breast. The settings on record: 10 µM unless noted.
The test system of the next test is NCI/ADR-RES ovarian. The settings on record: 10 µM unless noted.
Another test has as its system A498 renal. The settings on record: 10 µM unless noted.

Each structure is given as a SMILES string. Compounds without any hit were thinned out: in the full panel of roughly 83,000, 20% have a hit.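 48-hour exposure, single concentration, 96-well plates; percent growth endpoint where 0 means no net growth. Active: below 10.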 Values without a mark were called inactive. Active and inactive are the calls of the source.

Turning to `CC1(COc2ccc3ncc(C#Cc4cncc(C(=O)Nc5cc(C(C)(C)C)on5)c4)n3n2)COC1`, the growth was 41.5% with EKVX NSCLC; 30.4% in the test with SN12C renal; 26.9% in the test on UO-31 renal; 91.6% with TK-10 renal; 30.6% in the test on ACHN renal; 35.4% in the test on CAKI-1 renal. The growth is 39.5% with CCRF-CEM leukemia; 45.6% in the test on MOLT-4 leukemia; 34% in the test with SR leukemia; 47.3% in the test with RPMI-8226 leukemia; 35.5% in the test on OVCAR-8 ovarian; 55.9% in the test on OVCAR-5 ovarian. The growth in the test with OVCAR-4 ovarian is 55.6%; in the test on SK-OV-3 ovarian it was 61.2%; in the test on IGROV1 ovarian it was 25%; with HS 578T breast, 15.1%; with NCI/ADR-RES ovarian, 22.2%.

Turning to `Cc1ccc(-c2cc3nc(C(Cl)Cl)nc(-c4ccccc4)n3n2)cc1`, the growth is 99.6% in the test with EKVX NSCLC; 107% with SN12C renal; 91.8% in the test on UO-31 renal; 108% in the test on TK-10 renal; 47.5% with ACHN renal; 72.7% in the test with CAKI-1 renal. The growth with CCRF-CEM leukemia is 101%; with MOLT-4 leukemia, 97%; in the test on SR leukemia it was 85.3%; in the test on RPMI-8226 leukemia it was 82.5%; with OVCAR-8 ovarian, 92.9%; with OVCAR-5 ovarian it was 103%. The growth was 103% in the test with OVCAR-4 ovarian; 97.9% with SK-OV-3 ovarian; 94.3% in the test on IGROV1 ovarian; 109% with HS 578T breast; 79.5% in the test with NCI/ADR-RES ovarian.

With `C/C(=N\NC(=S)Nc1ccc(Br)cc1)c1cc2ccccc2oc1=O`, the growth in the test on EKVX NSCLC is 40.6%; in the test with SN12C renal, 35.2%; in the test with UO-31 renal, 19.5%; in the test on TK-10 renal it was 42.4%; in the test on ACHN renal, 14.9%; in the test on CAKI-1 renal, 9.07% (active). Also, the growth was 12.5% with CCRF-CEM leukemia; 18.1% in the test with MOLT-4 leukemia; 0.863% (active) in the test with SR leukemia; 16.3% in the test with RPMI-8226 leukemia; 5.84% (active) with OVCAR-8 ovarian; 41.3% with OVCAR-5 ovarian. The growth in the test with OVCAR-4 ovarian is 28.2%; with SK-OV-3 ovarian it was 26.1%; with IGROV1 ovarian, 24.6%; in the test on HS 578T breast, 20.5%; with NCI/ADR-RES ovarian it was 11.4%.

Take `Cc1ccc(Cc2cnc(NC(=O)/C(C#N)=C/c3ccc(-c4ccc(Cl)cc4)o3)s2)cc1`: the growth in the test with EKVX NSCLC is 92.7%; in the test with SN12C renal it was 97.4%; with UO-31 renal it was 90.1%; in the test on TK-10 renal it was 120%; in the test with ACHN renal, 97.4%; in the test on CAKI-1 renal it was 83.8%. In addition, the growth with CCRF-CEM leukemia was 98.4%; in the test with MOLT-4 leukemia, 103%; in the test on SR leukemia, 85.9%; in the test with RPMI-8226 leukemia, 94.3%; in the test on OVCAR-8 ovarian, 97.9%; in the test on OVCAR-5 ovarian it was 100%. Besides, the growth was 94.6% in the test on OVCAR-4 ovarian; 90.9% in the test on SK-OV-3 ovarian; 86.8% in the test on IGROV1 ovarian; 102% in the test on HS 578T breast; 92.8% in the test with NCI/ADR-RES ovarian.

As to `COc1cc2c3c(n(CCCNC4CCCCC4)c(=O)c2cc1OC)-c1cc2c(cc1C3=O)OCO2`, the growth with EKVX NSCLC is -65.3% (active); in the test on SN12C renal, -70.3% (active); in the test on UO-31 renal it was 84.5%; with TK-10 renal it was -95% (active); with ACHN renal, -6.15% (active); in the test on CAKI-1 renal, 73.9%. Moreover, the growth in the test with A498 renal is 86.2%; with CCRF-CEM leukemia, -25.3% (active); in the test on RPMI-8226 leukemia, -46.5% (active); in the test on OVCAR-8 ovarian, -66.8% (active); in the test with OVCAR-5 ovarian, -86.4% (active); in the test on OVCAR-4 ovarian, 93.2%. Further, the growth in the test with SK-OV-3 ovarian is 104%; in the test on IGROV1 ovarian, -30.9% (active); in the test with NCI/ADR-RES ovarian, -22.9% (active).

Turning to `Nc1nc(-c2cccc([N+](=O)[O-])c2)c(N=Nc2cccc(Cl)c2)s1`, the growth in the test on EKVX NSCLC is 41.9%; in the test on SN12C renal, 53.2%; with UO-31 renal, 33.5%; in the test on TK-10 renal, 71.7%; with ACHN renal, 48.6%; in the test on CAKI-1 renal, 23.2%. In addition, the growth is 36% in the test with CCRF-CEM leukemia; 26.5% in the test on MOLT-4 leukemia; 31.4% in the test on SR leukemia; 46.6% in the test on RPMI-8226 leukemia; 41.4% in the test on OVCAR-8 ovarian; 64.3% in the test with OVCAR-5 ovarian. The growth is 49.2% in the test with OVCAR-4 ovarian; 42.7% in the test on SK-OV-3 ovarian; 33.8% with IGROV1 ovarian; 55% in the test with HS 578T breast; 38.9% in the test on NCI/ADR-RES ovarian.

For the molecule `COc1cc2c3c(n(CCCN4CCCC4)c(=O)c2cc1OC)-c1cc2c(cc1C3=O)OCO2`, the growth was -55.3% (active) in the test on EKVX NSCLC; 11.8% in the test on SN12C renal; 40.4% in the test on UO-31 renal; -86% (active) with TK-10 renal; 55.6% in the test on ACHN renal; 55.3% in the test with CAKI-1 renal. Also, the growth with A498 renal is 80.2%; in the test with CCRF-CEM leukemia, -11.9% (active); with RPMI-8226 leukemia, -41.2% (active); with OVCAR-8 ovarian, -65.3% (active); in the test with OVCAR-5 ovarian, -73.1% (active); with OVCAR-4 ovarian it was -59.2% (active). Also, the growth was 53.7% in the test with SK-OV-3 ovarian, -70.9% (active) with IGROV1 ovarian, 88.6% in the test on HS 578T breast and -39.6% (active) in the test with NCI/ADR-RES ovarian.

For the molecule `COc1cc(O)c2c(c1)/C=C/C[C@H](O)[C@H](O)C(=O)/C=C\C[C@H](C)OC2=O`, the growth with EKVX NSCLC was 44.2%; in the test with SN12C renal, 7.02% (active); in the test on UO-31 renal, 13.1%; in the test with TK-10 renal, 34.7%; in the test with ACHN renal it was 6.98% (active); in the test with CAKI-1 renal it was 13.6%. Further, the growth with CCRF-CEM leukemia is 8.51% (active); with MOLT-4 leukemia it was 5.34% (active); in the test with SR leukemia, -6.77% (active); with RPMI-8226 leukemia it was -4.42% (active); in the test on OVCAR-8 ovarian it was 19.9%; in the test with OVCAR-5 ovarian, 8.3% (active). Moreover, the growth in the test on OVCAR-4 ovarian was 18.9%; with SK-OV-3 ovarian, 75.4%; in the test with IGROV1 ovarian it was 9.18% (active); in the test with HS 578T breast it was -26.4% (active); in the test with NCI/ADR-RES ovarian, 8.99% (active).

For the molecule `COc1ccc([C@H]2[C@H](O)C(=O)N2c2cc(OC)c(OC)c(OC)c2)cc1`, the growth was 44.4% in the test on EKVX NSCLC; 20.3% with SN12C renal; 32.4% in the test with UO-31 renal; 69.8% in the test with TK-10 renal; 26.8% with ACHN renal; 28.4% in the test with CAKI-1 renal. The growth in the test on A498 renal is -17.5% (active); with CCRF-CEM leukemia it was 26.7%; in the test with RPMI-8226 leukemia it was 22.8%; in the test with OVCAR-8 ovarian, 2.46% (active); in the test with OVCAR-5 ovarian, 29.5%; with OVCAR-4 ovarian, 69.8%. For the same molecule, the growth in the test with SK-OV-3 ovarian is 37.7%; with IGROV1 ovarian, 29.6%; in the test with NCI/ADR-RES ovarian, 18%.
